Most compounds without a hit are left out; they make up all but 2.8% or so of the library.
SENP7 inh – inhibitors of human SENP7 protease | Q9BQF6 | recombinant SENP7, Z-RLRGG-aminoluciferin luminescence, 40 min | inhibition, % at 5 µM | 1.5% of 330,000 active;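 active = inhibition above about 50% at the single test dose, limit read from the data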;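 note: plate controls were DMSO with enzyme for no effect and no enzyme buffer wells for full effect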
Target sequence (Q9BQF6 706-1050 limits assumed): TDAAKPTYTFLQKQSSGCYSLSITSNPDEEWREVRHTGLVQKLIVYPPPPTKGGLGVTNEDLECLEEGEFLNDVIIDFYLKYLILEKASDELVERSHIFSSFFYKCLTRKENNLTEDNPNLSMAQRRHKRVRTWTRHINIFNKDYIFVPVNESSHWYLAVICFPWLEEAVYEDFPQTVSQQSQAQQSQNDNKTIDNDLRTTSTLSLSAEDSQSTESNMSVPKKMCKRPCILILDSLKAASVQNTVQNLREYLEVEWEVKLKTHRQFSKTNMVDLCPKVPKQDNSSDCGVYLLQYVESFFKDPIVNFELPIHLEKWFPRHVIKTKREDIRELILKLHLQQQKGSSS
HSP90 refold inh – blocks HSP90-mediated luciferase refolding in reticulocyte lysate | Rabbit reticulocyte lysate, luciferase refolding luminescence, 3 h | inhibition, % at 5.6 µM | 0.91% of 290,000 active;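 active = inhibition above the screen-wide mean plus 3 SD, computed separately per campaign, cut at about 16% in these data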;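 note: 0% = DMSO wells and 100% = 60 µM geldanamycin wells; inhibitors lower the luminescence because luciferase stays unfolded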
SENP6 block – inhibitors of human SENP6 protease. Q9GZR1. 1.8% of 330,000 active. AID 2599. Recombinant SENP6 catalytic domain, aminoluciferin luminescence. inhibition, % at 10 µM;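 active = inhibition above about 50% at the single tested dose, limit read from the data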;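 note: plate controls were DMSO wells with enzyme for no effect and DMSO wells lacking enzyme for full effect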
SENP8 block-1 – SENP8 (human) protease inhibition; recombinant SENP8, Nedd8 substrate fluorescence; inhibition, % at 20 µM; 0.64% of 360,000 active; in the data active = inhibition mostly above about 40%, no sharp cut-off; inactive = mostly below about 27%
SENP8 block-2 – SENP8 protease inhibition; Q96LD8; purified SENP8, Z-RLRGG-aminoluciferin cleavage, luminescence; inhibition, % at 10 µM; 1.2% of 330,000 active; AID 2540; in the data active = inhibition above about 50%
Platelet DG rel – platelet dense granule release activity; 0.22% of 300,000 active; inhibition, %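 (compounds screened at 7.5 µM in platelet-rich plasma)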; human platelet-rich plasma, SFLLRN dense granule ATP release, luminescence; AID 1663;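 active = mean replicate score, as percent of positive control, at or above 50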
SENP8 conf – human SENP8 inhibition, confirmed; shares compounds with SENP7 inh; Recombinant SENP8, Z-RLRGG-aminoluciferin luminescence, 60 min; inhibition, % at 12.5 µM; 40% of 6,200 active; AID 488912;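 active = mean inhibition across replicates above about 50%, limit read from the data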
SENP6 conf – confirmation of human SENP6 protease inhibitors. shares compounds with SENP7 inh. recombinant SENP6, Z-RLRGG-aminoluciferin luminescence. inhibition, % at 12.5 µM. 58% of 6,200 active. AID 488915
SENP7 conf – confirmation of human SENP7 protease inhibitors | shares compounds with SENP7 inh | recombinant SENP7, Z-RLRGG-aminoluciferin luminescence, 40 min | inhibition, % at 12.5 µM | 69% of 6,200 active
Casp3 select – caspase-3 inhibition (SENP selectivity assay). shares compounds with SENP7 inh. purified caspase-3, Z-DEVD-aminoluciferin luminescence, 60 min. inhibition, % at 12.5 µM. 60% of 6,200 active. AID 488918;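 active = mean inhibition above about 50%, limit read from the data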;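 note: plate controls were enzyme with DMSO for no effect and wells without caspase-3 for full effect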
Target sequence (P42574 28-227 limits assumed): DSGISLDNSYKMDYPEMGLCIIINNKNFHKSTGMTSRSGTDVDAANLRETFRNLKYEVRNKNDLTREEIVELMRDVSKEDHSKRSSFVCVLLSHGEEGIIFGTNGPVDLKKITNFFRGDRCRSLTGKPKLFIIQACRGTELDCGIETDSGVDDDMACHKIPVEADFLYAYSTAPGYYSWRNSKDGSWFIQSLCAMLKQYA
Luc interf – luminescence interference (SENP counter-screen); inhibition, % at 12.5 µM; shares compounds with SENP7 inh; Pre-incubated SENP8/Z-RLRGG-aminoluciferin, luciferase luminescence interference; 39% of 6,200 active;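 active = mean inhibition above about 50% when retested at one dose, limit read from the data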;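 note: plate controls were DMSO wells with completed reaction for no effect and substrate without enzyme for full effect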
Numbers without * were called inactive; / = no result shown.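 Rule for the calls, unless noted: active = mean inhibition above about 50% in the one-dose retest (limit read from the data); inactive = the rest.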

SMILES | SENP7 inh | HSP90 refold inh | SENP6 block | SENP8 block-1 | SENP8 block-2 | Platelet DG rel | SENP8 conf | SENP6 conf | SENP7 conf | Casp3 select | Luc interf
CC(=O)OCCCNc1cc(Sc2ccc(Cl)cc2)c2nonc2c1[N+](=O)[O-] | / | -5 | / | 17 | / | 17 | / | / | / | / | /
COc1ccc2c(c1)C(=O)c1ccccc1CO2 | -5 | 1 | 56* | -11 | 23 | -1 | 70* | 74* | 91* | 67* | 67*
O=C(NCc1ccc2c(c1)OCO2)C1CC(c2ccccc2O)=NO1 (stereo not given) | 2 | 4 | -7 | 11 | -2 | -14 | / | / | / | / | /
O=C(NCc1cc(F)ccc1F)C1CCC(=O)N(C2CCCCCC2)C1 (stereo not given) | -2 | 0 | -4 | 2 | -7 | 7 | / | / | / | / | /
COc1ccc(/C=N/N2CCN(c3ccccc3)CC2)cc1Br | 58* | -4 | 33 | 8 | 15 | 4 | -15 | -7 | -3 | 6 | -6
CN1CCN(c2ccc(Cl)cc2NC(=O)CCN2C(=O)c3ccccc3C2=O)CC1 | -3 | 0 | 6 | 1 | -4 | 1 | / | / | / | / | /
C=CCn1c(SCC(=O)c2c(N)n(C)c(=O)n(C)c2=O)nnc1-c1ccoc1C | -4 | / | -27 | -7 | 8 | / | / | / | / | / | /
O=C(Nc1ccccc1C(=O)O)c1ccc2ccccc2n1 | 26 | 2 | 54* | -20 | 35 | -3 | 65* | 60* | 83* | 81* | 49
N#Cc1c(NC(=O)c2ccccc2)sc2c1CCCCC2 | 56* | 7 | 74* | -39 | 51* | 5 | 10 | 20 | 24 | 20 | 26
CCN1CCN(C(=O)NCc2ccccc2)CC1 | -7 | 0 | -8 | 17 | -9 | 7 | / | / | / | / | /
CCOc1ccc(CCNC(=O)COC(=O)COc2ccc(C#N)cc2)cc1OCC | -11 | / | -13 | 11 | -8 | / | / | / | / | / | /
O=S(=O)(c1ccccc1)c1nc(-c2ccccc2Cl)oc1NCCCN1CCOCC1 | 1 | / | -9 | -106 | 13 | / | / | / | / | / | /
CC(C)n1nnc(-c2ccc(OCc3ccccc3F)cc2)n1 | 90* | 0 | 90* | -1 | 90* | -5 | -8 | 91* | 100* | 82* | 62*
COCc1cccc(C(=O)NC(c2ccccc2)c2ccccc2)c1 | -2 | -5 | -7 | 0 | 2 | -2 | / | / | / | / | /
O=C1c2ccccc2C(=O)C12OC2c1cccc2ccccc12 (stereo not given) | 0 | 4 | 87* | 93* | 53* | 6 | 72* | 88* | 78* | 3 | 10
Cc1ccc(S(=O)(=O)Oc2ccc(/C=N/NC(=O)c3nn(C)cc3Cl)cc2)cc1 | -8 | 0 | -20 | 12 | -12 | -3 | / | / | / | / | /
C=CCNC(=O)c1ccc(NC(=O)C2=CSCCO2)cc1 | 77* | 17* | 73* | 4 | 69* | 21 | 74* | 72* | 93* | 90* | 73*
c1ccc(Nc2nnc(-c3cccnc3)s2)cc1 | 87* | 15 | 80* | -308 | 72* | 6 | 9 | 14 | 13 | 27 | 29
C/C(=C\C(=S)Nc1ccccc1)Nc1ccccc1 | 2 | 1 | -9 | -21 | -7 | -6 | / | / | / | / | /
CC(C)(O)C#Cc1cccc(-c2nc(C(=O)NCCCN3CCOCC3)cc3c2[C@H](CCO)N(S(=O)C(C)(C)C)C3)c1 (stereo not given in full) | / | / | / | -14 | / | / | / | / | / | / | /
COC(=O)CSc1nnc(-c2sc3ccccc3c2Cl)o1 | 56* | 6 | 70* | -306 | 28 | 5 | -5 | -3 | 5 | 9 | 2
O=C(Nc1ccccc1)c1ccc2c(c1)OCCO2 | 85* | 5 | 93* | 29 | 77* | 26 | -23 | 77* | 97* | 92* | 84*
Cc1ccc(C(=O)N/N=C/c2ccc(-c3cccc(Cl)c3)o2)cn1 | -6 | 1 | -17 | -436 | -1 | 0 | / | / | / | / | /
Cc1cc(C)cc(N2CCCn3c2nc2c3c(=O)n(CC(=O)OCc3ccccc3)c(=O)n2C)c1 | 55* | 1 | 9 | -4 | 1 | 6 | -17 | -9 | -15 | 1 | -9
COc1ccc(CN(C)C2c3ccccc3-c3ccccc32)cc1 | 0 | 1 | -19 | 12 | -6 | 15 | / | / | / | / | /
SMILES | SENP7 inh | HSP90 refold inh | SENP6 block | SENP8 block-1 | SENP8 block-2 | Platelet DG rel | SENP8 conf | SENP6 conf | SENP7 conf | Casp3 select | Luc interf
CSc1nc2ccc(NC(=O)c3cc4ccccc4o3)cc2s1 | 93* | -3 | 5 | -184 | 69* | -1 | -5 | 60* | 84* | 42 | 0
CCN1C(=O)C(=O)N(CC(=O)N2CCN(c3ccccc3)CC2)C1=O | -1 | / | -2 | 29 | -3 | -5 | / | / | / | / | /
COC(=O)C1CCN(C(=O)[C@H](C)NC(=O)C2CC(=O)N(c3ccc(F)cc3)C2)CC1 (stereo not given in full) | 3 | -7 | 19 | 7 | 4 | 0 | / | / | / | / | /
CN(C)S(=O)(=O)c1ccc(C(=O)Nc2ccc3nc(N4CCOCC4)sc3c2)cc1 | -8 | / | -8 | 4 | 1 | / | / | / | / | / | /
Cc1occc1C(=O)Nc1cccc(C(=O)O)c1 | 96* | 13 | 96* | 8 | 91* | -3 | 95* | 95* | 101* | 72* | 93*
CCN(CC)C(=O)C1=C(C)N(CCCOC)C(=O)C(CC(=O)NCc2cccs2)C1 (stereo not given) | / | / | / | 4 | / | / | / | / | / | / | /
COc1cc(OC)cc(C(=O)Nc2ccc(Nc3ccccc3)cc2)c1 | 58* | -6 | 80* | 3 | 60* | -3 | 65* | 61* | 85* | 32 | 21
N#C/C(=C\c1ccc(Sc2ccccc2)o1)c1nc2ccccc2[nH]1 | 94* | -8 | 46 | -96 | 23 | 9 | 62* | 48 | 99* | 78* | 67*
CC(=O)NN1C(=O)/C(=C\c2ccc(Br)o2)SC1=S | 5 | 1 | -7 | 29 | 9 | 22 | / | / | / | / | /
O=C(O)c1cccc(-c2ccc(/C=N/Nc3ccc([N+](=O)[O-])cc3)o2)c1 | 9 | -4 | 6 | -17 | -6 | 7 | / | / | / | / | /
O=[N+]([O-])c1nn(-c2ccc3c(c2)OCCO3)n(O)c1=NCc1ccccc1Cl | 64* | 2 | 27 | 17 | 9 | 6 | 10 | 32 | 65* | 13 | 7
CCOC(=O)N1CCN(C(=O)CN(c2ccc(Oc3ccccc3)cc2)S(C)(=O)=O)CC1 | 2 | -2 | 2 | 9 | 0 | 6 | / | / | / | / | /
CC1(C)CC(=O)C=C(c2cccs2)C1 | 3 | / | 5 | 14 | -2 | 0 | / | / | / | / | /

From PubChem
